Assay outcomes: PubChem BioAssay, several laboratories
Only some compounds are listed: those with a hit (about 1.3% of all), similar ones and a draw of the others.
CCHF vOTU inh: blocks the CCHF virus ovarian tumor domain protease | CCHFV vOTU protease, Pep-AMC fluorescence | inhibition, % at 11.5 µM | 370,000 compounds, 0.55% hits; in the data active = inhibition above about 30%
SARS 3CLpro inh: SARS-CoV 3CLpro protease inhibition; 290,000 compounds, 0.14% hits; recombinant SARS-CoV 3CLpro, quenched FRET peptide cleavage; P0C6X7; inhibition, % at 6 µM; in the data active = inhibition above about 12%
PrP 5UTR inh: inhibition of PrP 5' UTR reporter expression. cell-based PrP 5' UTR mRNA reporter, plate reader. inhibition, % (test concentration not listed). 340,000 compounds, 0.35% hits; in the data active = inhibition above about 52%
PrPC TRFRET: inhibitors of human cell surface prion protein PrPC | 370,000 compounds, 0.43% hits | AID 720596 | P04156 | inhibition, % at 13.8 µM | TR-FRET read-out; in the data active = inhibition above about 24%
Each line names hits and unclear results; the compound was inactive in the other large screens.

CC(OC(=O)c1cc(O)c2ccccc2c1O)C(=O)Nc1ccc(C(N)=O)cc1 (stereo unspecified)	CCHF vOTU inh 86 (no result: SARS 3CLpro inh)
Clc1cc2cccnc2c2ncccc12	none (no result: SARS 3CLpro inh)
C#CCOc1c(Cl)cc(/C=C2/C(=O)ON=C2C)cc1OCC	none
CCOc1ccccc1CNc1ccc(O)cc1	CCHF vOTU inh 48
NC(=O)c1cc(-c2ccccc2)sc1NC(=O)Cc1ccc(S(=O)(=O)N2CCOCC2)s1	SARS 3CLpro inh 19
CCc1nnc(N/N=C/c2c(Cl)cccc2Cl)n1N	CCHF vOTU inh 77 (no result: PrP 5UTR inh)
COc1ccc(C(=O)c2c(C(F)(F)F)oc3c2C(=O)c2ccccc2C3=O)cc1OC	CCHF vOTU inh 64
O=C(NNC(=O)c1cncc(Br)c1)c1ccncc1	none (no result: SARS 3CLpro inh, PrP 5UTR inh)
CCCCNS(=O)(=O)c1ccc2nc(SCC(=O)Nc3sccc3C#N)[nH]c2c1	CCHF vOTU inh 30
O=C(O)c1ccccc1C(=O)c1cccc2c(F)cccc12	none (no result: SARS 3CLpro inh)
COc1cc(N)c(C(O)c2nccc3cc(OC)c(OC)cc23)cc1OC (stereo unspecified)	none
CCN(Cc1nc(-c2ccc(OC)cc2)no1)C(=O)c1ccc2c(c1)OCO2	none
COc1cc(OC)cc(C(=O)NNC(=O)c2ccccn2)c1	PrPC TRFRET 25
CCOc1ccc(C(=O)O/N=C(\N)c2ccccn2)cc1OCC	none
CC1=C(C(=O)OC(C)C)C2(O)C(=O)c3ccccc3C2(O)N1 (stereo unspecified)	none
CC(=O)NC1C(=O)N(CCN2CCOCC2)c2ccc(C)cc21 (stereo unspecified)	SARS 3CLpro inh 54 (no result: CCHF vOTU inh, PrPC TRFRET)
Cc1c(C)c2cccnc2c2ncccc12	PrP 5UTR inh 59 (no result: CCHF vOTU inh, SARS 3CLpro inh, PrPC TRFRET)
COc1ccc(C(=O)N/N=C(\C)c2ccc3c(c2)C2C=CCC2C(c2ccccc2)N3)cc1 (stereo unspecified)	none (no result: CCHF vOTU inh, PrPC TRFRET)
CCOC(=O)C1(Cc2ccc(Cl)cc2)CCN(Cc2ccon2)CC1	none
CCCCN(C(=O)CCC(=O)Nc1cc(C)on1)C(C(=O)NC1CCCC1)c1ccc(OCC)cc1 (stereo unspecified)	CCHF vOTU inh 37
COC(=O)CCC(=O)OC1(C)C(=O)C2=CN(CCCCO)C(c3ccc(OC)cc3)=CC2=C(Br)C1=O (stereo unspecified)	none (no result: CCHF vOTU inh, PrP 5UTR inh, PrPC TRFRET)
CC(=O)N1CCc2c(sc(NC(=O)c3ccc([N+](=O)[O-])o3)c2C(N)=O)C1	CCHF vOTU inh 47 (no result: SARS 3CLpro inh, PrP 5UTR inh)
CC(=O)NC1C(=O)N(CCN2CCOCC2)c2ccc(Cl)cc21 (stereo unspecified)	SARS 3CLpro inh 13
CSCCOC(=O)c1[nH]c2c(c1C)C(=O)CC(c1ccco1)C2 (stereo unspecified)	none
CSc1ccc(C(c2c(C(=O)O)[nH]c3ccccc23)c2c(C(=O)O)[nH]c3ccccc23)cc1	none
CCc1c(C)nc2ccc(Br)cc2c1SCCC#N	PrPC TRFRET 47
CCn1c2ccccc2c2cc(Nc3cc(C)nc4ncnn34)ccc21	PrP 5UTR inh 68
CC(=O)c1c(C)[nH]c(C(=O)COc2cc(C)ccc2C(C)C)c1C	PrPC TRFRET 26
CC(C)c1ccc(N2C(=O)CC(Sc3ncn[nH]3)C2=O)cc1 (stereo unspecified)	none
O=C(Nc1ccccc1Cl)c1c(F)c(F)c(F)c(F)c1F	none
COc1ccccc1NS(=O)(=O)c1cccc(C(=O)N2CCN(C/C=C/c3ccccc3)CC2)c1	none
O=C(O)c1cc(N/N=C/c2ccc(N3CCOCC3)s2)ccc1Cl	CCHF vOTU inh 31
COCCCNC(=S)N1CCN(c2nc(C)nc3sc4c(c23)CCCC4)CC1	none
CC(=O)Nc1cc2ccccc2oc1=O	none
O=C(Cc1ccccc1)NCC(=O)N/N=C/c1ccc([N+](=O)[O-])s1	CCHF vOTU inh 31
COc1ccc(C(NC(C)=O)c2cc(Cl)c3cccnc3c2O)cc1 (stereo unspecified)	PrPC TRFRET 28
COc1cc(CNc2ncnc3c2ncn3[C@H]2CN(Cc3cccc(C(F)(F)F)c3)C[C@@H](COC(C)=O)O2)cc(OC)c1OC	none (no result: SARS 3CLpro inh, PrP 5UTR inh)
COc1cc(C)ccc1OCC(=O)OCC(=O)c1[nH]c(C)c(C(C)=O)c1C	none (no result: SARS 3CLpro inh)
COc1ccccc1-n1cnnc1SCC(=O)N1CCOCC1	none
CC1CCCN(C(=O)CSc2nc3ncccc3[nH]2)C1 (stereo unspecified)	none
COc1ccc(N2C(=O)CC(Sc3ncn[nH]3)C2=O)c(OC)c1 (stereo unspecified)	CCHF vOTU inh 55
Cc1cc(C)cc(NS(=O)(=O)c2ccc(-c3cnc(C4CC4)o3)cc2)c1	PrP 5UTR inh 67
Cn1c(CNc2ccccn2)c(C#N)c2ccccc21	none
COc1ccc(/C=C/C(=O)OC2CCCCC2CN(C)C)cc1 (stereo unspecified)	none
Cc1ccc2[nH]c(-c3cccc(F)c3)cc(=O)c2c1	PrP 5UTR inh 60
O=c1c(Br)ccc(Br)cc1Br	PrPC TRFRET 88 (no result: SARS 3CLpro inh)
CCOC(=O)N1CCN(c2cc(N)c([N+](=O)[O-])cc2F)CC1	CCHF vOTU inh 35
CN(C)CCCN(C(=O)c1ccc([N+](=O)[O-])o1)c1nc2cc3c(cc2s1)OCO3	CCHF vOTU inh 51
COc1ccc(Cc2nnc(SCC(=O)Nc3ccc(C)cc3)n(N)c2=O)cc1	CCHF vOTU inh 30 (no result: SARS 3CLpro inh)
O=C1C=C(NCCc2cc(Br)c(O)c(Br)c2)C(=O)c2ncccc21	CCHF vOTU inh 108 (no result: SARS 3CLpro inh)
O=C(c1ccc(OC(F)(F)F)cc1)c1ncc[nH]1	none (no result: CCHF vOTU inh, PrPC TRFRET)
Cc1nc2ccccc2nc(C)c1=NO	none
COc1ccccc1C1CN(c2ccccc2)N=C1c1cccs1 (stereo unspecified)	none
Cc1cc(C)c(C#N)c(SCC(O)CS(=O)(=O)Cc2ccccc2)n1 (stereo unspecified)	none
Oc1ccc(CCNc2ncnc3ccc(Cl)cc23)cc1	PrPC TRFRET 36
CCCCCCCCCCCCCCCC[n+]1ccc(/C=N/O)cc1	CCHF vOTU inh 56, PrPC TRFRET 31
CC(=O)Nc1ccc(C(=O)Nc2ccc(S(=O)(=O)N3CCCCC3)cc2)cc1	none
CCCCC#Cc1ccccc1COC[B-](F)(F)F	PrPC TRFRET 29 (no result: SARS 3CLpro inh, PrP 5UTR inh)
CC(=O)c1cccc(-c2ccc3c(=O)[nH]c(Nc4ccccc4)cc3c2)c1	CCHF vOTU inh 104 (no result: SARS 3CLpro inh)
CCOC(=O)[C@]12Cc3cc(C)ccc3[C@H]1N(C1CCCCC1)C(=O)c1cc(OC)ccc12	PrPC TRFRET 38 (no result: SARS 3CLpro inh, PrP 5UTR inh)
NC(=O)c1ccc(N=C2C(=O)Nc3ccc([N+](=O)[O-])cc32)cc1	CCHF vOTU inh 116
CC(=O)NS(=O)(=O)c1ccc(NC(=O)c2ccc3c(c2)C(=O)N(CCC(C)C)C3=O)cc1	none
COC(=O)c1cc(S(=O)(=O)N2CCOCC2)c(Cl)cc1N1CCOCC1	none
CCn1cc(/C=C(\NC(=O)c2ccccc2F)C(=O)NCCN2CCOCC2)c2ccccc21	none
CCn1cnc2scc(-c3ccccc3)c2c1=O	none
Cc1ccc(S(=O)(=O)n2ccc3c(OCCOCCSCC(NC(=O)OC(C)(C)C)C(=O)O)cccc32)cc1 (stereo unspecified)	CCHF vOTU inh 38
Fc1ccccc1Sc1ccccc1CNC1=NCCN1	none
COC(=O)c1c(-c2cccs2)csc1NC(=O)CN1CCOCC1	none
Cn1c(NCc2ccccc2F)nc2cc(-c3cccc(C(F)(F)F)c3)sc2c1=O	none (no result: SARS 3CLpro inh, PrP 5UTR inh)
Cc1ccc(C2=NS(=O)(=O)N(C)C(C(=O)NCc3cccs3)=C2)cc1	none
CC(C)Oc1ccccc1C1CC(=O)Nc2cc3c(cc21)OCCO3 (stereo unspecified)	PrP 5UTR inh 61
O=C1ON=C(c2ccccc2)/C1=C/c1ccc(-c2ccccc2[N+](=O)[O-])o1	SARS 3CLpro inh 15
Cc1ccc(C2CC(=O)NC3=C2C(=O)CCC3)cc1Br (stereo unspecified)	none
Cc1cccc(NS(=O)(=O)c2ccc(-c3cnc(C4CC4)o3)cc2)c1C	PrP 5UTR inh 79
